PubChem BioAssay (NCI)
“And” between values parts separate entries of the source, which are not always exact repeats. Equal entries are not always repeated. Compounds without any hit were thinned out: in the full panel of roughly 79,000, 15% have a hit. A number with no mark means an inactive call. The source made the active and inactive calls. Rule as the data show it: active = growth inhibition above about 70%; inactive = the rest.

Test: NCI Yeast Anticancer Drug Screen. Data for the bub3 strain (AID 167)
Conditions: S. cerevisiae bub3 mutant strain, active compounds read high; at 50.0 µM unless noted
Summary of the method: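 Part of a panel of yeast mutants defective in DNA damage repair or cell cycle regulation. Each strain is grown with compound, and inhibition is calculated relative to solvent-treated cultures.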

Row | SMILES | growth inhibition
1 | CCOC(=O)c1cc(C(O)C(O)C(O)CO)oc1C (stereo not given) | 21.9%
2 | CN=Nc1c(O)[nH]c2ccc(C)cc12 | -8.15%
3 | O/N=C/c1ccc(O)cc1 | 2.55%
4 | CCCCCC=C(C(=O)OCC)C(=O)OCC | -30.4%
5 | O=C(O)CCC(=O)c1ccc(F)cc1 | -22.6%
6 | C[C@H]1/C(=C/C(=O)OCCN(C)C)CC[C@H]2[C@H]1C(=O)C[C@H]1C(C)(C)[C@@H](O)CC[C@]21C | 15.9%
7 | Cc1cc(C)c([N+](=O)[O-])cc1N | 22.8%
8 | CC(=O)c1ccc2c(c1)NC(=O)CC(C)N2 (stereo not given) | 5.05%
9 | O=C(NCCCl)NC1C(O)OC(CO)C(O)C1O (stereo not given) | 96.8% (active)
10 | NC(N)=N/N=C(\c1ccc(C(F)(F)F)cc1)c1ccc(Cl)c(Cl)c1 | 99.3% (active)
11 | CCC(C)C(C#N)(CCN(CC)CC)c1ccccc1 (stereo not given) | 32.9%
12 | COCc1ccccc1-n1nccc1S(C)=O (stereo not given) | 3.25%
13 | CC(=O)OC[C@H](O)[C@@]1(O)CC[C@H]2[C@@H]3CCC4=CC(=O)C=C[C@]4(C)[C@H]3[C@@H](O)C[C@@]21C | 41.6%
14 | NC(CSCCB(O)O)C(=O)O (stereo not given) | -5%
15 | [N-]=[N+]=Nc1ccc2nc(N)nc(N)c2c1 | -7.45%
16 | Cc1ccc(S(=O)(=O)c2ccccc2)cc1 | -5.35% and 3.1%
17 | Cc1cccc(Nc2nc(C)nc3[nH]cc(-c4ccccc4)c23)c1 | -15.5%
18 | CCOC(=O)C(CCc1ccccc1)(NC(C)=O)C(=O)OCC | 14.3%
19 | COC(=O)CC(NC(=O)OCc1ccccc1)C(=O)NCC(=O)Oc1ccc([N+](=O)[O-])cc1 (stereo not given) | 5.75%
20 | C[N+](C)(C)CC1CCC/C1=N\OC(=O)c1ccccc1 (stereo not given) | 14.2%

Row | SMILES | growth inhibition
21 | COc1ccc(C2=C(c3ccccc3)C(=O)C3(c4ccccc4)CC23c2ccc(OC)cc2)cc1 (stereo not given) | 1.15%
22 | CC(C)(Nc1ccccc1)C(=O)OC(C)(C)C(=O)Nc1ccccc1 | -6.45%
23 | c1cc2c(cc1C1=NNC(c3ccc4c(c3)OCO4)=NN1)OCO2 | -4.95%
24 | Nc1ccc2ncc(Nc3ccc(F)cc3)nc2c1 | 17.8%
25 | COc1cc(OC)c(C2SCC(=O)N2c2nnc(C(F)(F)F)s2)cc1OC (stereo not given) | 25.9%
26 | COc1ccc2ncccc2c1[N+](=O)[O-] | -23.4%
27 | CC(=O)c1cccc(NC(=O)Oc2cc(=O)oc3ccccc23)c1 | 38.2%
28 | O=C1C(=O)c2ccccc2C(O)=C1C1CCCCC1 | 18.1%
29 | COc1ccccc1C(=O)N/N=C/c1cccc([N+](=O)[O-])c1 | 29.1%
30 | C=C(c1ccccc1)C1ON(C)CCc2cc(OC)c(OC)cc21 (stereo not given) | 33.6%
31 | CC(=O)Nc1cccc(Br)c1 | -25.5%
32 | CC(=O)C12C[C@](C#N)(N3CCCCCC3)C1C=Cc1ccccc12 (stereo not given in full) | -21.5%
33 | CCOC(=O)O/C(=C\c1ccc(OC)cc1)c1c(OC(=O)OCC)n(C(=O)OCC)c2ccccc12 | 12.7%
34 | CC/C=C/C(CC)(C(=O)OCC)C(=O)OCC | -16.3%
35 | CCCCCCC(=O)OCC(=O)c1ccc(Br)cc1 | 22.2%
36 | CCC(C)(CC)c1ccc(C)cc1OC | 24.6%
37 | COCCN=Cc1ccc(N(C)C)cc1 | 7.45%
38 | O=C(C1=CCCCC1)c1ccc(-c2ccccc2)cc1 | -6.15%
39 | CCOC(=O)CCC(NC(=O)OCc1ccccc1)C(=O)NNC(=O)OC(C)(C)C (stereo not given) | 5.15%
40 | CC(=O)[CH-]C(=O)c1ccccc1.CC(=O)[CH-]C(=O)c1ccccc1.CC1(C)OCC(C2OC3OC(C)(C)OC3C2[O-])O1.CC1(C)OCC(C2OC3OC(C)(C)OC3C2[O-])O1.[Ti+4] (stereo not given) | 27.9%

Test: NCI Yeast Anticancer Drug Screen. Data for the mlh1 rad18 strain (AID 175)
Conditions: S. cerevisiae mlh1 rad18 strain growth inhibition, active compounds read high; at 50.0 µM unless noted
Summary of the method: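 Genetically defined yeast (DNA repair-deficient) exposed to compounds; growth inhibition determined relative to vehicle.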

Row | SMILES | growth inhibition
41 | CCOC(=O)c1cc(C(O)C(O)C(O)CO)oc1C (stereo not given) | 18.1%
42 | CN=Nc1c(O)[nH]c2ccc(C)cc12 | 2.05%
43 | O/N=C/c1ccc(O)cc1 | -28.9%
44 | CCCCCC=C(C(=O)OCC)C(=O)OCC | 11.1%
45 | O=C(O)CCC(=O)c1ccc(F)cc1 | -7.65%
46 | C[C@H]1/C(=C/C(=O)OCCN(C)C)CC[C@H]2[C@H]1C(=O)C[C@H]1C(C)(C)[C@@H](O)CC[C@]21C | -34.1%
47 | Cc1cc(C)c([N+](=O)[O-])cc1N | 19.6%
48 | CC(=O)c1ccc2c(c1)NC(=O)CC(C)N2 (stereo not given) | 0.3%
49 | O=C(NCCCl)NC1C(O)OC(CO)C(O)C1O (stereo not given) | 96.7% (active)
50 | NC(N)=N/N=C(\c1ccc(C(F)(F)F)cc1)c1ccc(Cl)c(Cl)c1 | 99.7% (active)
51 | CCC(C)C(C#N)(CCN(CC)CC)c1ccccc1 (stereo not given) | 14.5%
52 | COCc1ccccc1-n1nccc1S(C)=O (stereo not given) | -2.6%
53 | CC(=O)OC[C@H](O)[C@@]1(O)CC[C@H]2[C@@H]3CCC4=CC(=O)C=C[C@]4(C)[C@H]3[C@@H](O)C[C@@]21C | 27%
54 | NC(CSCCB(O)O)C(=O)O (stereo not given) | -20.4%
55 | [N-]=[N+]=Nc1ccc2nc(N)nc(N)c2c1 | -5.2%
56 | Cc1ccc(S(=O)(=O)c2ccccc2)cc1 | -43.6% and 16.6%
57 | Cc1cccc(Nc2nc(C)nc3[nH]cc(-c4ccccc4)c23)c1 | -7.95%
58 | CCOC(=O)C(CCc1ccccc1)(NC(C)=O)C(=O)OCC | -10%
59 | COC(=O)CC(NC(=O)OCc1ccccc1)C(=O)NCC(=O)Oc1ccc([N+](=O)[O-])cc1 (stereo not given) | 8.5%
60 | C[N+](C)(C)CC1CCC/C1=N\OC(=O)c1ccccc1 (stereo not given) | -2.7%

Row | SMILES | growth inhibition
61 | COc1ccc(C2=C(c3ccccc3)C(=O)C3(c4ccccc4)CC23c2ccc(OC)cc2)cc1 (stereo not given) | 4.7%
62 | CC(C)(Nc1ccccc1)C(=O)OC(C)(C)C(=O)Nc1ccccc1 | -7.4%
63 | c1cc2c(cc1C1=NNC(c3ccc4c(c3)OCO4)=NN1)OCO2 | -3.05%
64 | Nc1ccc2ncc(Nc3ccc(F)cc3)nc2c1 | 15.6%
65 | COc1cc(OC)c(C2SCC(=O)N2c2nnc(C(F)(F)F)s2)cc1OC (stereo not given) | 6.8%
66 | COc1ccc2ncccc2c1[N+](=O)[O-] | -18.6%
67 | CC(=O)c1cccc(NC(=O)Oc2cc(=O)oc3ccccc23)c1 | 29.5%
68 | O=C1C(=O)c2ccccc2C(O)=C1C1CCCCC1 | 26.9%
69 | COc1ccccc1C(=O)N/N=C/c1cccc([N+](=O)[O-])c1 | 4.75%
70 | C=C(c1ccccc1)C1ON(C)CCc2cc(OC)c(OC)cc21 (stereo not given) | 5.45%
71 | CC(=O)Nc1cccc(Br)c1 | -19.1%
72 | CC(=O)C12C[C@](C#N)(N3CCCCCC3)C1C=Cc1ccccc12 (stereo not given in full) | -56.4%
73 | CCOC(=O)O/C(=C\c1ccc(OC)cc1)c1c(OC(=O)OCC)n(C(=O)OCC)c2ccccc12 | 4.05%
74 | CC/C=C/C(CC)(C(=O)OCC)C(=O)OCC | -20.1%
75 | CCCCCCC(=O)OCC(=O)c1ccc(Br)cc1 | 15%
76 | CCC(C)(CC)c1ccc(C)cc1OC | 6.9%
77 | COCCN=Cc1ccc(N(C)C)cc1 | 3.7%
78 | O=C(C1=CCCCC1)c1ccc(-c2ccccc2)cc1 | 4.65%
79 | CCOC(=O)CCC(NC(=O)OCc1ccccc1)C(=O)NNC(=O)OC(C)(C)C (stereo not given) | 21.3%
80 | CC(=O)[CH-]C(=O)c1ccccc1.CC(=O)[CH-]C(=O)c1ccccc1.CC1(C)OCC(C2OC3OC(C)(C)OC3C2[O-])O1.CC1(C)OCC(C2OC3OC(C)(C)OC3C2[O-])O1.[Ti+4] (stereo not given) | 20.2%
